These results are taken from PubChem BioAssay.

SMILES strings stand for the structures. Values joined by “and” are separate entries in the source; they are usually repeats but may differ in a detail not shown here. Equal values may be shown once. For some of these results: Entries with a potency or affinity are not part of this list. Active and inactive are the calls of the source. Unless noted, how the calls were made is not given here.

Experiment [1] has as its target Calcium-dependent protein kinase 1 (Plasmodium falciparum (isolate 3D7)) (UniProt P62344). The experiment can be described thus: PfCDPK1 kinase inhibitors, biochemical, TCAMS library (AID 1159585; cut-off not given, nearly all actives have IC50 up to about 0.98 µM;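 further: inhibitors leave more ATP so luminescence rises with inhibition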). To be noted: recombinant PfCDPK1, Kinase-Glo ATP depletion luminescence. (Kinase-Glo reads ATP consumption through a luciferase reaction.)
Experiment [2] deals with Plasmodium falciparum protein kinase 6 (PK6, PF3D7_1337100) (UniProt Q8IDW1). As to the kind of experiment: PfPK6 kinase inhibitors, biochemical, TCAMS library (AID 1159586). To be noted: recombinant PfPK6, Kinase-Glo ATP depletion luminescence.
Chain of Plasmodium falciparum protein kinase 6 (PK6, PF3D7_1337100) (Q8IDW1 1-305): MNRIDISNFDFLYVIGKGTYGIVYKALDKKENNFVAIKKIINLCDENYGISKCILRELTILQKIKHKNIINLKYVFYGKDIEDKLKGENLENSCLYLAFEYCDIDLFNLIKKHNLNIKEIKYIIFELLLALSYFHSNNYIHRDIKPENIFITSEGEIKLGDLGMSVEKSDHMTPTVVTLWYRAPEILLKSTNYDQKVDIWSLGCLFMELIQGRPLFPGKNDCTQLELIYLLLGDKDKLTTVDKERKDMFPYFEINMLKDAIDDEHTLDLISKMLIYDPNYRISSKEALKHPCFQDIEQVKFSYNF
Experiment [3] deals with Protein kinase 7 (PK7), Plasmodium falciparum 3D7 (PF3D7_0213400) (UniProt Q7YTF7). The experiment can be described thus: inhibition of Plasmodium PK7 catalytic activity – biochemical, TCAMS antimalarial set, Kinase-Glo luminescence (AID 1159587). To be noted: recombinant PfPK7, Kinase-Glo ATP depletion luminescence.
Chain of Protein kinase 7 (PK7), Plasmodium falciparum 3D7 (PF3D7_0213400) (Q7YTF7 1-343): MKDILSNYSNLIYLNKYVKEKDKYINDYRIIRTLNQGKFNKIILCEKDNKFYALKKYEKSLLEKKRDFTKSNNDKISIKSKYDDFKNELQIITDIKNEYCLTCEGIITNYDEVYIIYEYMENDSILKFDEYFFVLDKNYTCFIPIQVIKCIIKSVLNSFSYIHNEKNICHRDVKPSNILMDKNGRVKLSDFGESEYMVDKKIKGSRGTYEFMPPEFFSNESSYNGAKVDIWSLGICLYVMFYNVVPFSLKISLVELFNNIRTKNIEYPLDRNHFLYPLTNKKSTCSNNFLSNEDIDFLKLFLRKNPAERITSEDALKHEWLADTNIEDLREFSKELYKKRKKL
Experiment [4] has as its target Calcium-dependent protein kinase 4 (Plasmodium falciparum (isolate 3D7)) (UniProt Q8IBS5). As to the kind of experiment: PfCDPK4 kinase inhibitors, biochemical, TCAMS library (AID 1159588; cut-off not given, nearly all actives have IC50 up to about 0.91 µM). To be noted: recombinant PfCDPK4, Kinase-Glo ATP depletion luminescence.
Experiment [5] in a line: antimalarial activity against Dd2 strain (AID 2302;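 active means growth inhibition above 50% at the single 2 µM test dose, taken to imply half-maximal potency below 2 µM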;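 further: 0% = DMSO untreated growth and 100% = chloroquine plus artemisinin killed control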). To be noted: P. falciparum Dd2 in RBCs, LDH growth readout, 72 h; at 2 µM; stronger effect = higher value.
Experiment [6] in a line: human hepatoma cell viability loss – ATP luminescence, cytotoxicity control for P. falciparum antimalarial project, primary screen (AID 2303;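 active means inhibition above 50%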;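 further: 0% = DMSO wells and 100% = digitonin-killed cells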). To be noted: HepG2 viability, 24-48 h, at 10 µM, stronger effect = higher value.
In experiment [7] the target is L-lactate dehydrogenase (Plasmodium falciparum (isolate CDC / Honduras)) (UniProt Q27743). The experiment can be described thus: PfLDH activity inhibition – cell lysate, 3D7 strain, counter-screen for P. falciparum growth inhibition project (AID 2304).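 Further: 0% = vehicle and 100% = reference inhibitor.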 To be noted: P. falciparum 3D7 crude extract, LDH APAD/NBT absorbance; at 2 µM; stronger effect = higher value. On the technique in general: A counterscreen serves to expose hits that act by an unwanted route or on another target.
Chain of L-lactate dehydrogenase (Plasmodium falciparum (isolate CDC / Honduras)) (Q27743 whole entry, looked up): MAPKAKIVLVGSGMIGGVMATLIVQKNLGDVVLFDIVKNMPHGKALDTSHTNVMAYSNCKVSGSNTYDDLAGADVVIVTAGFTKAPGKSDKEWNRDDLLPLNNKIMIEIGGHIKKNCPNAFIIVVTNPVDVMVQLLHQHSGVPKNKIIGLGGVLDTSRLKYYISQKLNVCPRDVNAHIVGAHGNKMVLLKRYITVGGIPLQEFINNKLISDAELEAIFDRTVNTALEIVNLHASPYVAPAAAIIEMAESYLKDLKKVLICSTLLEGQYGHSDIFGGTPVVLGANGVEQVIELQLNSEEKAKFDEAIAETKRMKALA

Experiment [8] can be described thus: inhibition of 3D7 malaria parasite growth – strain 3D7 (AID 2306).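 Further: 0% = DMSO wells and 100% = chloroquine plus artemisinin control wells.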 To be noted: P. falciparum 3D7 erythrocytic growth, LDH absorbance, 72 h; at 2 µM; stronger effect = higher value.
A further experiment deals with F380Y. The experiment can be described thus: BK channel mutant inhibitors and activators – cell-based, U2OS BacMam, thallium flux, beta subunits, selectivity assay, profiling panel (AID 1259406;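 active means thallium flux through the channel raised or lowered by more than 3 SD from vehicle-only wells, actives on both sides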;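 further: initial slope of Thallos dye fluorescence rise after thallium is added; log ratio against the mean of 0.3% DMSO vehicle wells on the same plate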). To be noted: U2OS BacMam BK variants, at 30 µM.
For the next experiment, the system named is F380Y/beta1. Described as above. To be noted: U2OS BacMam BK variants, at 30 µM.
The subject of another experiment is F380Y/beta2Delta. The description is as above. To be noted: U2OS BacMam BK variants, at 30 µM.
In the next experiment the test system is F380Y/beta4. The experiment is described as above. To be noted: U2OS BacMam BK variants, at 30 µM.
The target in experiment [9] is Calcium-activated potassium channel subunit alpha-1 (Homo sapiens) + Leucine-rich repeat-containing protein 26 (Homo sapiens) (UniProt Q12791+Q2I0M4). Described as above. To be noted: U2OS BacMam BK variants, F380Y/Slo1WT/gamma1, at 30 µM.
Chain of Calcium-activated potassium channel subunit alpha-1 (Homo sapiens) + Leucine-rich repeat-containing protein 26 (Homo sapiens) (Q2I0M4 whole entry, looked up, one chain of several): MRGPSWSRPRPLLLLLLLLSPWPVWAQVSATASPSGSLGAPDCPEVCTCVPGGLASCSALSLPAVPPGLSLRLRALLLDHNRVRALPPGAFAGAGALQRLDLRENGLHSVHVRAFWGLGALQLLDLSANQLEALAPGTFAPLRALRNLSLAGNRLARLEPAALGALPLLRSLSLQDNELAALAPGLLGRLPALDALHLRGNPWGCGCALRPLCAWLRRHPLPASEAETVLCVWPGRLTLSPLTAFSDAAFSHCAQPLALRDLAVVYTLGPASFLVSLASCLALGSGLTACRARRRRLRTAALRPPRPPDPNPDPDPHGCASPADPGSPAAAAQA
A further experiment relates to R275C. The experiment is described as above. To be noted: U2OS BacMam BK variants, at 30 µM.
In another experiment the test system is R275C/beta1. Described as above. To be noted: U2OS BacMam BK variants, at 30 µM.
In the next experiment the test system is R275C/beta2Delta. The experiment is described as above. To be noted: U2OS BacMam BK variants, at 30 µM.
Another experiment deals with R275C/beta4. Described as above. To be noted: U2OS BacMam BK variants, at 30 µM.
The subject of the next experiment is R275C/Slo1WT/beta2. The experiment is described as above. To be noted: U2OS BacMam BK variants, at 30 µM.
Experiment [10] can be described thus: P. berghei load reduction in hepatocytes – cell-based, HepG2, luciferase luminescence, HepG2 viability, primary screen (AID 624349; in the data active means parasite load remaining mostly below about 12%, no sharp cut-off; inactive means mostly above about 10%;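 further: 100% = mean of DMSO negative control wells on the same plate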). To be noted: P. berghei liver stage in HepG2, luciferase luminescence, concentration not given here; parasite load remaining: stronger effect = lower value; viability: measured here: HepG2 viability without parasites.
The test system of experiment [11] is Aerobactin synthetase IucA (Klebsiella pneumoniae). As to the kind of experiment: inhibition of K. pneumoniae IucA enzyme – biochemical, Tocris library, absorbance (AID 1345561).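 Further: 100% = enzyme without compound and 0% = no enzyme.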 To be noted: purified IucA enzyme assay, absorbance (OD) read-out; stronger effect = lower value;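 tested at 8 µM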.
Experiment [12] can be described thus: viability loss with induced miR-34 in A549 – imaging, A549 dox-inducible miR-34, nuclei and caspase counts, primary screen (AID 1347080;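 active means compounds whose cell count with miR-34 switched on is under 0.7 times the count with it off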). To be noted: A549 miR-34 inducible, Hoechst nuclei count, 48 h.
The nature of experiment [13]: MELAS cybrid and Rieske KO viability enhancers – cell-based, MELAS cybrids, Rieske KO mouse fibroblasts, CellTiter-Glo, primary screen (AID 1508586;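 active means mean z-score across replicates of 1.96 or higher in either the MELAS or the Rieske mutant cell line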;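 further: z relative to plate mean and SD of compound and empty wells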). To be noted: low glucose. Background: ATP-based viability assays read luminescence as a measure of living cells.
Experiment [14] can be described thus: galactose survival enhancers in mitochondrial complex I cybrids – cell-based, galactose medium, ATP luminescence, primary screen (AID 1645843;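 active means z-score of at least 1.8 in each of two replicates, scored against plate mean and spread of sample wells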;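 further: positive z means more ATP and so rescue of galactose-driven cybrid death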). To be noted: complex I mutant cybrid cells, 72 h, stronger effect = higher value.

Chain of Calcium-dependent protein kinase 1 (Plasmodium falciparum (isolate 3D7)) (P62344 whole entry, looked up): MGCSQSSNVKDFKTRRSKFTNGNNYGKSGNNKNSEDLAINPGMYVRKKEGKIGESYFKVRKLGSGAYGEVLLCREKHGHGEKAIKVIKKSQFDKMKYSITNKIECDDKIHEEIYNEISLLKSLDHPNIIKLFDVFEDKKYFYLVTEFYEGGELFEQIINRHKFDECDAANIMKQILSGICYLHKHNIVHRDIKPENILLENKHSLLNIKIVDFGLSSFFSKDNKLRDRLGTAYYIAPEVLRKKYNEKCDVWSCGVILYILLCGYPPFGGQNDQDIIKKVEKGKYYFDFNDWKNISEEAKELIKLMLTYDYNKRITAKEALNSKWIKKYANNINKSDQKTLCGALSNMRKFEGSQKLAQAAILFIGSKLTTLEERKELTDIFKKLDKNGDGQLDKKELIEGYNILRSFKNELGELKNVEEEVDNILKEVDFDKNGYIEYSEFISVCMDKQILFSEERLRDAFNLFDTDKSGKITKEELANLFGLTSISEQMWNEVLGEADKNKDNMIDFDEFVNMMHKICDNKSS
Chain of Calcium-dependent protein kinase 4 (Plasmodium falciparum (isolate 3D7)) (Q8IBS5 whole entry, looked up): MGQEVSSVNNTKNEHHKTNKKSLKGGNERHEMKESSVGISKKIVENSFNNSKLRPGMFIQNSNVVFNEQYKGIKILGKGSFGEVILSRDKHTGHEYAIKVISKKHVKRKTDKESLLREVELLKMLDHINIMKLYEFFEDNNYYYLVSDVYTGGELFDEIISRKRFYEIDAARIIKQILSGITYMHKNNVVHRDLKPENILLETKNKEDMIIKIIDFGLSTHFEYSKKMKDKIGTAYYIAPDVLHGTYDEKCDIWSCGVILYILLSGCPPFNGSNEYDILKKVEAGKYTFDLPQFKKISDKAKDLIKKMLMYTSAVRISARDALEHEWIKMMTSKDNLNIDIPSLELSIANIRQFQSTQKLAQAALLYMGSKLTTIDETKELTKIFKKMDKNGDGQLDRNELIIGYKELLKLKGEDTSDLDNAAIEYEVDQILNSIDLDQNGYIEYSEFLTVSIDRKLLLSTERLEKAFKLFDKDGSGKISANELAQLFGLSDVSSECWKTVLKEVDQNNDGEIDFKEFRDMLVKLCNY

Turning to `COc1ccc(Nc2nc(N/N=C/c3ccc(O)cc3)nc(Nc3ccc([N+](=O)[O-])cc3)n2)cc1`, the outcome in [1], in experiment [2], in experiment [3] and in [4] was inactive.

Turning to `COc1cc(/C=C(\C2=NC(=O)CS2)c2nc3cccnc3n2C)ccc1O`, the result in experiment [1], in experiment [2], in experiment [3] and in [4] was inactive.

Take `Cc1cccc2[nH]c(-c3cccc(-c4cccc(NC(=O)Cc5ccc[n+]([O-])c5)c4)c3)nc12`: the result in experiment [1], in [2], in experiment [3] and in [4] was inactive.

Regarding `CC[C@H](C)[C@H](NC(=O)[C@@H](CC1CCCCC1)[C@H](CC)N(O)C=O)C(=O)Nc1ccccn1`, the result in experiment [1], in experiment [2], in [3] and in experiment [4] was inactive.

Turning to `CCCO[C@H](C(=O)OC)[C@H](CC1Cc2ccccc2C1)C(=O)NCCC1=CCCCC1`, the outcome in [1], in experiment [2], in experiment [3] and in [4] was inactive.

For the molecule `O=C(N/C=N/c1cc([N+](=O)[O-])c(-c2ccncc2)n1-c1ccccc1)c1cccc(O)c1`, the result in experiment [1], in experiment [2], in experiment [3] and in experiment [4] was inactive.

Turning to `COc1ccc(Nc2nc(N/N=C/c3cc(Cl)ccc3O)nc(Nc3ccccc3)n2)cc1`, the outcome in experiment [1], in experiment [2], in [3] and in experiment [4] was inactive.

For `CN(C)c1nc(N/N=C/c2cc(Cl)ccc2O)nc(Nc2ccc(F)cc2)n1`, the result in [1], in experiment [2], in experiment [3] and in experiment [4] was inactive.

Broadly, the inhibition is the relative decrease from the control value, in per cent. As for `O=C(Nc1ccc(Oc2ccc(OC(F)(F)F)cc2)cc1)c1ccco1`, the values for the growth inhibition in experiment [5] and in experiment [8] were 71% (active) and 90% (active), respectively. Further, the inhibition in experiment [6] is 5% (inactive); in experiment [7], -1% (inactive). Moreover, the outcome in experiment [1], in [2], in experiment [3] and in [4] was inactive. For the same molecule, the log fold change Tl+ flux in the experiment on F380Y is -0.43 (active); with F380Y/beta1, -0.196 (active); with F380Y/beta2Delta, -0.597 (active); with F380Y/beta4, -0.36 (active); in experiment [9], -0.305 (active); in the experiment on R275C, -0.00331 (inactive). The log fold change Tl+ flux with R275C/beta1 was -0.0279 (inactive); in the experiment with R275C/beta2Delta, 0.0205 (inactive); in the experiment with R275C/beta4, -0.00484 (inactive); with R275C/Slo1WT/beta2 it was 0.0301 (inactive).

Take `C=CC[C@@H](C[C@H](O)[C@H](Cc1ccccc1)NC(=O)c1ccc(-c2cccnn2)cc1)C(=O)NC1CCCCC1`: the result in experiment [1], in [2], in experiment [3] and in experiment [4] was inactive.

With `CCCC[C@H](C(=O)NCc1ccccc1C(F)(F)F)N1C(=O)CCC1C(=O)Nc1ccc([N+](=O)[O-])cc1` (stereo partly specified), the outcome in experiment [1], in [2], in experiment [3] and in [4] was inactive.

The term viability denotes a read-out of living cells in per cent, often relative to untreated cells. As a reminder, the remaining activity is the signal under treatment as a percentage of the control signal. For `COc1ccc(Cl)cc1NC(=O)Nc1cc(C)nc2ccccc12`, the growth inhibition in [5] was 99% (active); in experiment [8], 101% (active). Moreover, the inhibition is 10% (inactive) in experiment [6] and -3% (inactive) in [7]. Further, the parasite load remaining in experiment [10] is 55.8% (inactive). Moreover, the viability in [10] amounted to 153%. Besides, the outcome in experiment [1], in [2], in experiment [3] and in experiment [4] was inactive. For the same molecule, the remaining activity in experiment [11] was 102% (inactive). Besides, the fold change in [12] (stronger effect = lower value, cell number ratio, induced over uninduced) was 0.905 (inactive) and 1.03 (inactive); in experiment [12] (measured here: relative caspase fold change +Dox/-Dox) it was 0.387 and 0.813. The cell count in experiment [12] (measured here: total cells with miR-34 induction, stronger effect = lower value) is 6720 and 4040; in [12] (measured here: total cells without miR-34 induction), 7420 and 3920. Also, the z-score is -0.407 (inactive) in [13] (MELAS cybrid survival, CellTiter-Glo 48 h, stronger effect = higher value); 0.602 in [13] (Rieske KO mouse fibroblast survival, CellTiter-Glo 72 h); -0.645 (inactive) in experiment [14].
